Source: PubChem
This is one part of a sample in which hits are shown more often than they occur.
PTK2B oligo ant = antagonists of Pyk2 self-association, primary screen, Q293 cells, FERM NanoBiT luminescence, HTS; z-score (the deposit names both 25 µM and 10 µM); actives 0.83% (n = 99,000); AID 1347419, 2020; Protein-tyrosine kinase 2-beta (Homo sapiens), Q14289; stronger effect = lower value;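 active = Z-score of -3 or lower, scaled per plate to the spread of control and sample wells; inactive = z-score above -3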;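 note: negative z-score means lost luminescence so less FERM oligomerization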
Mac1 fbg inh = inhibitors of CD11b/CD18 adhesion to fibrinogen, primary screen, K562 cells, luminescence | Integrin beta-2 (Homo sapiens) + Integrin alpha-M (Homo sapiens), P05107+P11215 | ATPlite luminescence; Mn2+ added to activate the integrin | inhibition, % at 10 µM | actives 0.54% (n = 93,000);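 active = primary inhibition of 50% or more at 10 µM, then 40% or more on retest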
FAK inh = FAK kinase inhibitors, primary screen, biochemical | Focal adhesion kinase 1 (Homo sapiens), Q05397 | biochemical FAK kinase activity assay | inhibition, %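 (tested at 7 µM)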 | actives 0.84% (n = 97,000) | AID 727, 2007; in the data active = inhibition above about 19%;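 note: 0% = DMSO and 100% = reference compound high control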
DAT uptake mod = changed hDAT dopamine uptake under cocaine IC80, either direction, primary screen, cocaine antagonist project, cell-based, LLC-PK1 hDAT, [14C]-dopamine uptake, MLSMR; Sodium-dependent dopamine transporter (Homo sapiens), Q01959; LLC-PK1 hDAT cells, [14C]-dopamine uptake with cocaine IC80; actives deviate in either direction; B-score at 10 µM; actives 1.3% (n = 110,000); AID 449768, 2010;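 active = Z score or B-score, a plate-position-corrected score, falls beyond the plate's 99.7% confidence bounds, in either direction; inactive = both scores lie inside the 99.7% bounds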;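 note: scored against the spread of the other compound wells on the same plate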
Target sequence (Q01959 whole entry, looked up): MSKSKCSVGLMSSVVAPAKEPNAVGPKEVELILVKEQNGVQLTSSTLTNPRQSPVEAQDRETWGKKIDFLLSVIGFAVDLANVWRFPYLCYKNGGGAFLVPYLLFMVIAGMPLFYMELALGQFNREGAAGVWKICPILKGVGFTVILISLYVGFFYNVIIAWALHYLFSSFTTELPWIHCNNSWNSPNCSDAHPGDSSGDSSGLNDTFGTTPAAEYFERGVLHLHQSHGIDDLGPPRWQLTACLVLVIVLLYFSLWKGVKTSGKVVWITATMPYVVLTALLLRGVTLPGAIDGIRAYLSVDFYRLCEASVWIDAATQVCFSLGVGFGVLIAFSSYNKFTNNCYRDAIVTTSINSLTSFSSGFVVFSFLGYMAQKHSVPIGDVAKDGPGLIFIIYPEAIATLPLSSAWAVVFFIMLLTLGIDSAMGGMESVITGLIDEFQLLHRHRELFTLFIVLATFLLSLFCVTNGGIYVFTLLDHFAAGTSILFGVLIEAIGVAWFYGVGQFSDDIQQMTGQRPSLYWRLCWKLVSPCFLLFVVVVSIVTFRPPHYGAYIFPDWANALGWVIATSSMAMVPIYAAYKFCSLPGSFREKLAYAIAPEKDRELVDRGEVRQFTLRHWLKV
D1 allo mod = D1 CRE-luciferase signal change, two-sided – cell-based, HEK293 D1, dopamine EC30, D1 allosteric modulator project, primary screen. D(1A) dopamine receptor (Homo sapiens), P21728. dopamine EC30 potentiation; actives deviate in either direction. B-score at 10 µM. actives 5.9% (n = 58,000). AID 641, 2007;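 active = luminescence count or its row- and column-corrected plate score outside the 99.7% band of the plate's sample wells, on either side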
Mac1 fbg enh = enhancers of CD11b/CD18 adhesion to fibrinogen, primary screen, K562 cells, luminescence | Integrin beta-2 (Homo sapiens) + Integrin alpha-M (Homo sapiens), P05107+P11215 | ATPlite luminescence | activation, % at 10 µM | actives 0.07% (n = 93,000);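 active = 10 µM primary screen giving 50% or more activity, confirmed by 40% or more on retest at that dose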
* = called active by the depositor; . = no result given.

SMILES	PTK2B oligo ant	Mac1 fbg inh	FAK inh	DAT uptake mod	D1 allo mod	Mac1 fbg enh
CCn1c(SCC(=O)Nc2ccc3c(c2)OCO3)nc2c1c(=O)n(C)c(=O)n2C	0.54	-13	-1	0.76	3.2	-1
CCOC(=O)c1ccc2c(c1)nc(COc1ccc(OC)cc1)n2CC	-0.5	6	2	0.4	.	-6
CC1(C)C(=O)OC(c2cccs2)C(C)(C)C1=O (configuration not stated)	0.98	-1	-3	-0.47	0.00086	-2
Clc1ccc(-c2cn3c(n2)-c2ccccc2C3)cc1Cl	-0.41	60	.	.	.	0
CCc1ccccc1NC(=O)c1ccc(CN2CCC(Cc3ccccc3)CC2)cc1	0.15	.	-2	-6.9*	.	.
CCOC(=O)C1=C(C)Nc2nc(=S)[nH]n2C1c1ccc(Cl)cc1 (configuration not stated)	-0.99	-4	-1	-0.7	.	30
CCOC(=O)CCSc1nc(-c2ccccc2)cc(C(F)(F)F)n1	0.05	.	0	0.28	.	.
COc1ccc(NC(=O)CSc2nnc(-c3ccccn3)n2N)cc1	1.4	-13	6	2.5*	0.77	-2
CC(C)C[C@H](N)c1nnc(S(=O)(=O)Cc2ccc(F)cc2)o1	-0.48	-18	.	-0.95	-0.14	-3
Cc1ccccc1-n1c(SCC(N)=O)nc2sc(-c3ccccc3)cc2c1=O	-2.8	10	2	3*	.	-6
CCOc1ccc(C2C(C(=O)c3cccs3)=C(O)C(=O)N2CCCn2ccnc2)cc1 (configuration not stated)	.	.	1	.	.	.
CC(C)Cn1c(SCC(=O)NC(=O)NC2CCCC2)nc2ccccc21	-3.4*	2	-2	0.71	-0.5	-2
Cc1cc(NC(=O)CSc2n[nH]c(CC(C)C)n2)no1	-0.53	5	-2	0.47	0.2	-4
O=C(Cc1cccs1)N(Cc1ccco1)C1(C(=O)NC2CCCC2)CCCCC1	-1.7	-6	.	0.069	-1.2	1
CCOC(=O)c1cc(=O)n2nc(-c3ccc(C)cc3)nc2s1	1.2	8	-3	-8.4*	-1.1	-4
CCC(NC(=O)NCc1ccc2c(c1)OCO2)(C(F)(F)F)C(F)(F)F	-1.1	0	1	-3.4*	-0.039	3
CC1CCCC(NC(=O)COC(=O)c2ccc(S(=O)(=O)N3CCOCC3)cc2)C1C (configuration not stated)	1.4	14	-1	-0.0096	.	-3
c1csc(CCNc2ncnc3sc4c(c23)CCC4)c1	.	86*	.	-1	.	-6
COc1ccc(CCNC(=O)C2CCN(C(=O)N(C)C)CC2)cc1OC	1.9	.	5	-0.27	1.5	.
Cc1c(Cc2ccccc2)sc(NC(=O)c2ccco2)c1C(N)=O	-2.1	.	25*	0.49	.	.
CCCc1noc2c1/C(=N\O)CC(c1ccccc1)C2 (configuration not stated)	-0.64	.	0	-1.3	.	.
CCOc1ccc(NC(=O)CN(C)CC(=O)NC2CCCc3ccccc32)cc1OCC (configuration not stated)	1.5	8	2	0.28	-0.69	1
ONC(=Nc1ccc(Cl)cc1)c1ccccc1	-0.73	-4	3	-9.7*	.	2
O=C(CSc1nc(-c2ccccc2)cc(C(F)(F)F)n1)NCc1ccco1	-0.99	12	0	-0.26	.	-2
CC(=O)Nc1nc(-c2ccccc2)nc(C)c1C(C)=O	0.03	-43	1	-8.5*	0.033	15
SMILES	PTK2B oligo ant	Mac1 fbg inh	FAK inh	DAT uptake mod	D1 allo mod	Mac1 fbg enh
CC(O)CNc1nc2c(c(=O)n(C)c(=O)n2C)n1Cc1cccc(Br)c1 (configuration not stated)	0.23	-4	-2	0.86	-0.59	1
Cc1ccc2cc(C)c3nnc(SCC(=O)Nc4nc5c(s4)CCCC5)n3c2c1C	-1.7	.	0	1.9	.	.
Cc1ccccc1N(C)S(=O)(=O)c1ccc2[nH]cc(C(=O)NCC3CCCO3)c(=O)c2c1 (configuration not stated)	-3.2*	-14	.	-0.057	0.033	-3
COc1cccc(N2C(=O)CC(N3CCC(C(N)=O)(N4CCCCC4)CC3)C2=O)c1 (configuration not stated)	1.6	.	-1	1.9	-0.12	.
O=C(Nc1ccc2nc(-c3ccco3)[nH]c2c1)c1ccco1	0.56	10	-3	3*	0.7	-3
O=C(C1CCCN(S(=O)(=O)c2ccccc2[N+](=O)[O-])C1)N1CCCC1 (configuration not stated)	.	10	.	.	.	-1
COc1ccc(-c2cn3c(C)c(C(=O)Nc4cccc(NC(C)=O)c4)sc3n2)cc1	-1.6	.	-5	0.79	0.41	.
c1ccc(-c2nc(NCc3cccnc3)c3ccccc3n2)cc1	-3.7*	-2	2	0.32	.	-1
CCN(CC)CCCN1C(=O)C(=O)/C(=C(/O)c2ccc3c(c2)OCCO3)C1c1ccc(C)o1 (configuration not stated)	.	-12	.	.	2.3*	-2
Cc1cc(C)c2c(c1)NC(c1cc3c(cc1Br)OCO3)C1CC=CC21 (configuration not stated)	.	-13	.	.	.	24
CCOC(=O)N1CCC(N2C(=O)c3ccccc3C2Nc2cc(C(=O)OC)cc(C(=O)OC)c2)CC1 (configuration not stated)	.	-3	9	1.1	2.3	0
O=C(CSc1nc2c(cnn2-c2ccccc2)c(=O)[nH]1)N1CCOCC1	-0.19	.	-9	0.0058	0.22	.
CC(C)n1c(SCC(=O)Nc2nc3ccccc3s2)nc2c1c(=O)n(C)c(=O)n2C	-3.7*	.	2	-0.5	.	.
COc1cc(CNCc2ccncc2)cc(Br)c1OCc1ccccc1F	0.43	62*	-8	1.8	.	-7
CCN1CCN(C(c2cccs2)C(C)NC(=O)c2ccco2)CC1 (configuration not stated)	0.61	.	-6	-0.65	-1.4*	.
NC(=O)CNC(=O)[C@@H]1CC2(CC(c3cccc(Br)c3)=NO2)CN1C(=O)c1ccc(Br)cc1 (some centres not stated)	.	1	5	2.2*	.	-2
COc1cccc(C(=O)Nc2cccc(-c3nnc(-c4ccco4)o3)c2)c1	-1.2	6	-3	-0.0094	.	-5
Cn1c(=N)c(S(=O)(=O)c2ccc(Cl)cc2)cc2c(=O)n3ccccc3nc21	.	.	-1	.	4.8*	.
COc1ccccc1OCC(=O)Nc1oc(-c2ccccc2)c(-c2ccccc2)c1C#N	-3.7*	89	-6	-0.015	-0.28	-11
CCOc1ccc(C(=O)Nc2ccc(N3CCN(C)CC3)cc2)cc1Br	-0.65	-18	18	.	-6.4*	-2
Brc1cnn(-c2nc(N3CCOCC3)nc(N3CCOCC3)n2)c1	.	.	.	.	3.6*	.
